Experimental data published in PubChem BioAssay.
Calls of active or inactive are those of the source. Unless noted, no rule for the calls is given here.

What was measured:
[1] = HepG2 liver cancer cell viability effects, profiling panel, resazurin fluorescence, 24 h, PK04 Diversity Set (AID 1172); settings: higher = more signal; also: test concentration not given here
[2] = basal S. cerevisiae growth modulation, no modifier, primary screen, OD600, strain BY4716, 24 h, basal condition (AID 1173); settings: OD600, 24 h, higher = more signal, called active from +8 up or from −8 down
[3] = MM1S myeloma cell viability, profiling panel, resazurin fluorescence, basal, 24 h, PK04 Diversity Set (AID 1174); settings: higher = more signal, called active from +8 up or from −8 down;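 also: MM1S multiple myeloma cell line; test concentration not given here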
[4] = biological target: Dihydroorotate dehydrogenase (quinone), mitochondrial (Plasmodium falciparum (isolate 3D7)) (UniProt Q08210); assay: PfDHODH enzyme inhibitors, primary screen, biochemical, C-terminal His tag, absorbance 600 nm (AID 1175); settings: DCIP absorbance 600 nm, higher = more signal, called active from +8 up or from −8 down;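 also: recombinant parasite enzyme with a five histidine tag at its C terminus; test concentration not given here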
Dihydroorotate dehydrogenase (quinone), mitochondrial (Plasmodium falciparum (isolate 3D7)), sequence (Q08210 whole entry, looked up): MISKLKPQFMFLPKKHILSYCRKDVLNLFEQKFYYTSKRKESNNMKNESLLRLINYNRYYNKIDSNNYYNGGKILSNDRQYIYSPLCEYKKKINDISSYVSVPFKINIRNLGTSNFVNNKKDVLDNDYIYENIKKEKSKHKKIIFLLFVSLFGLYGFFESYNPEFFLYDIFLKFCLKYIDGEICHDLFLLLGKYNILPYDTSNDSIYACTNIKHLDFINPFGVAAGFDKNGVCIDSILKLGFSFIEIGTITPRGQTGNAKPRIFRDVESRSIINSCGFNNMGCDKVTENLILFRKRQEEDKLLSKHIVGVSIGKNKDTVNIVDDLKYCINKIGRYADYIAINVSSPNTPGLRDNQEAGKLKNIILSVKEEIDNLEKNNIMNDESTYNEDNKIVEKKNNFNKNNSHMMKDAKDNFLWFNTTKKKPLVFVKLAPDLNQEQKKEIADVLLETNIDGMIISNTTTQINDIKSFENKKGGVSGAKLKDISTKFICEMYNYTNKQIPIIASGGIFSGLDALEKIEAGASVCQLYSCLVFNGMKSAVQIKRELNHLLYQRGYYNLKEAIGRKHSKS

[5] = P. aeruginosa biofilm formation inhibitors, primary screen, strain PAO1, LB-PBS medium, absorbance 600 nm (AID 1176); also: test concentration not given here; settings: P. aeruginosa PAO1 growth/biofilm, A600, 12 h; higher = more signal
[6] = S. cerevisiae RM11-1a growth modifiers, primary screen, strain RM11-1a, OD600, basal, 24 h (AID 1177); settings: OD600, 24 h, higher = more signal, called active from +8 up or from −8 down;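 also: cultures grown under basal conditions with no added stressor; test concentration not given here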
[7] = E. coli acrAB mutant growth effects, primary screen, E. coli filamentation inducers, strain DRC39, OD650, 24 h (AID 1178); settings: higher = more signal, called active from +8 up or from −8 down;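 also: growth measured as culture turbidity by optical density at 650 nm; test concentration not given here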
[8] = E. coli acrAB mutant growth effects, primary screen, E. coli filamentation inducers, strain DRC39, OD650, 48 h (AID 1179);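 also: screen aims at cell division blockers that make cells filament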; settings: E. coli DRC39 delta-acrAB growth, higher = more signal, called active from +8 up or from −8 down
[9] = RPMI8226 myeloma cell viability, profiling panel, resazurin fluorescence, basal, 24 h, PK04 Diversity Set (AID 1180); settings: higher = more signal;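 also: RPMI8826 multiple myeloma cell line at 5000 cells per well; test concentration not given here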
[10] = biological target: E3 ubiquitin-protein ligase XIAP (Homo sapiens) (UniProt P98170); assay: XIAP binders, primary screen, biophysical, small-molecule microarray, fluorescence 635 nm (AID 1181); settings: small-molecule microarray binding, higher = more signal;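 also: score merges 667 nm emission and signal to noise over triplicate slides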
E3 ubiquitin-protein ligase XIAP (Homo sapiens), sequence (P98170 whole entry, looked up): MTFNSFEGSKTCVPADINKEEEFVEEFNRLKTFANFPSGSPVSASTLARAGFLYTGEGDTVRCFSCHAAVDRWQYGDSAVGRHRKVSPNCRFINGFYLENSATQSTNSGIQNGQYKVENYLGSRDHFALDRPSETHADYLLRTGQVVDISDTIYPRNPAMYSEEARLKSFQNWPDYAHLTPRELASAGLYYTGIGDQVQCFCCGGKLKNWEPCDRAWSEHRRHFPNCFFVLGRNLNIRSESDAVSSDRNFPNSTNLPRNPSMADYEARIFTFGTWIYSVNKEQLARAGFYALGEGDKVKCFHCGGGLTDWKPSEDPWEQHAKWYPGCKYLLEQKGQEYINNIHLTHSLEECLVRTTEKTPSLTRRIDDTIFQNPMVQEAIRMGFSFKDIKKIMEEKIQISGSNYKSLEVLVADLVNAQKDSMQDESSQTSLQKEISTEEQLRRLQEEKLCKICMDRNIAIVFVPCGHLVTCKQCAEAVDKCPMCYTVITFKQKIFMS

Row | SMILES | z-score [1] | z-score [2] | z-score [3] | composite z-score [4] | z-score [5] | z-score [6] | z-score [7] | z-score [8] | z-score [9] | composite z-score [10]
1 | CCN1C(=O)[C@H]2[C@H]3[C@H](O)[C@H](O)CC(=NO[C@@H](C)c4cc(-c5c(C)cc(C)cc5C)no4)[C@@H]3CC[C@H]2C1=O | 0.0416 | -2.13 (inactive) | -0.69 (inactive) | -0.126 (inactive) | 0.0646 (inactive) | 0.0564 (inactive) | 0.767 (inactive) | 0.596 (inactive) | -0.835 | -0.102
2 | CC(C)CON=C1C[C@@H](O)[C@@H](O)[C@@H]2[C@@H]3C(=O)N(Cc4ccc5c(c4)OCO5)C(=O)[C@@H]3CC[C@@H]12 | 0.344 | 0.793 (inactive) | 0.61 (inactive) | 0.0312 (inactive) | -0.249 (inactive) | 0.64 (inactive) | 0.146 (inactive) | -0.563 (inactive) | -0.0253 | -0.102
3 | O=C1C[C@@H](O)[C@@H](O)[C@@H]2[C@@H]3C(=O)N(C4CCCCC4)C(=O)[C@@H]3CC[C@@H]12 | -0.432 | 0.133 (inactive) | -0.262 (inactive) | -0.506 (inactive) | -1.13 (inactive) | 0.356 (inactive) | -0.574 (inactive) | -0.354 (inactive) | -0.27 | 0.333
4 | CC(C)[C@@H](OCc1ccccc1)[C@H](C)CON=C1[C@H]2CCn3c(=O)n(-c4ccccc4)c(=O)n3[C@H]2[C@H](O)[C@@H]2O[C@H]12 | -0.486 | -1.96 (inactive) | -0.704 (inactive) | -1.78 (inactive) | -0.348 (inactive) | -0.402 (inactive) | 0.961 (inactive) | 0.876 (inactive) | -0.789 | -0.193
5 | CC(C)CON=C1C[C@@H](O)[C@@H](O)[C@@H]2[C@@H]3C(=O)N([C@@H](C)c4ccccc4)C(=O)[C@@H]3CC[C@@H]12 | -0.161 | 0.221 (inactive) | -0.827 (inactive) | 0.291 (inactive) | 1.6 (inactive) | -0.251 (inactive) | -0.286 (inactive) | -0.112 (inactive) | -0.534 | 0.209
6 | CCN1C(=O)[C@H]2[C@@H]3C(=CC[C@H]2C1=O)C(=O)[C@H]1O[C@H]1[C@H]3O | -1.22 | -1.12 (inactive) | -5.38 (inactive) | -0.0207 (inactive) | -0.978 (inactive) | -0.628 (inactive) | -0.615 (inactive) | -0.788 (inactive) | -2.17 | 0.334
7 | COc1ccc(COC(=O)NN=C2C[C@@H](O)[C@@H](O)[C@@H]3[C@@H]4C(=O)N(C[C@@H]5CCCO5)C(=O)[C@@H]4CC[C@@H]23)cc1 | -0.407 | 0.443 (inactive) | 0.075 (inactive) | -0.367 (inactive) | 0.328 (inactive) | 0.513 (inactive) | 1.02 (inactive) | 1.11 (inactive) | 0.115 | -0.0559
8 | Cc1cc(C)c(-c2cc([C@H](C)ON=C[C@@H](C)[C@H](OCc3ccccc3)C(C)C)on2)c(C)c1 | -0.811 | 0.462 (inactive) | -0.258 (inactive) | -0.382 (inactive) | -0.23 (inactive) | 0.255 (inactive) | 0.262 (inactive) | 0.336 (inactive) | -0.522 | 0.02
9 | O=C1C[C@H](c2ccccc2)[C@H](c2ccc(Br)cc2)O1 | -0.598 | -8.77 (active) | -0.118 (inactive) | -1.24 (inactive) | 0.605 (inactive) | -2.74 (inactive) | 0.358 (inactive) | -1.67 (inactive) | 0.0497 | -0.0438
10 | CCOC(=O)NN=C1C[C@@H](O)[C@@H](O)[C@@H]2[C@@H]3C(=O)N(c4ccc(F)cc4F)C(=O)[C@@H]3CC[C@H]12 | 0.99 | -0.468 (inactive) | 1.44 (inactive) | -2.51 (inactive) | 0.614 (inactive) | -0.738 (inactive) | 0.284 (inactive) | 0.498 (inactive) | 0.241 | -0.176
11 | CC(=O)OC[C@H]1O[C@H](C#CCC2CCCCC2)C=C[C@@H]1OC(C)=O | 0.0616 | -3.69 (inactive) | -2.52 (inactive) | -0.529 (inactive) | 0.781 (inactive) | 0.143 (inactive) | 1.07 (inactive) | 0.591 (inactive) | -1.24 | -0.0314
12 | COC(=O)CC=C[C@@H](C)[C@@H](C=NOC(C)CN1CCCc2nc(C)c(C)cc21)NS(=O)(=O)c1ccc(C)cc1 (stereo not given in full) | -0.566 | 0.21 (inactive) | -0.47 (inactive) | 0.899 (inactive) | 0.253 (inactive) | 0.253 (inactive) | 0.157 (inactive) | -0.0007 (inactive) | -1.32 | 0.222
13 | CC(CCN1CCCc2nc(C)c(C)cc21)=NO[C@@H](C)c1cn([C@H](CO)Cc2ccccc2)nn1 | -0.333 | 0.472 (inactive) | 0.0688 (inactive) | -1.1 (inactive) | -0.725 (inactive) | 0.792 (inactive) | 0.851 (inactive) | 0.961 (inactive) | -0.789 | 0.115
14 | CCc1cc2c(nc1CC)CCN(CCC(C)=NO[C@@H]1O[C@H](COC(C)=O)[C@@H](OC(C)=O)[C@H](OC(C)=O)[C@H]1OC(C)=O)C2 | -0.11 | -0.334 (inactive) | 0.164 (inactive) | -2.7 (inactive) | -0.585 (inactive) | -0.567 (inactive) | -1.25 (inactive) | -1.82 (inactive) | -0.387 | 0.0825
15 | C[C@@H](c1ccccc1)N1C(=O)[C@H]2[C@H]3[C@H](O)[C@H](O)CC(=NOCc4ccccc4)[C@@H]3CC[C@H]2C1=O | -0.511 | -0.123 (inactive) | -0.457 (inactive) | 0.805 (inactive) | -0.0819 (inactive) | -0.183 (inactive) | -0.241 (inactive) | -0.0934 (inactive) | -0.181 | -0.185
16 | COC(=O)[C@H](C)NC(=O)CCC1CC(OC(=O)NCc2ccc3c(c2)OCO3)CC2(CCCC(COC(=O)NCCc3ccc(Cl)cc3)O2)O1 (stereo not given in full) | 0.388 | 0.515 (inactive) | -0.682 (inactive) | 0.0925 (inactive) | -0.965 (inactive) | 0.88 (inactive) | 0.616 (inactive) | -0.729 (inactive) | 0.0968 | -0.0559
17 | COC(=O)[C@H](C)NC(=O)CCC1CC(OC(=O)NCc2ccc3c(c2)OCO3)CC2(CCCC(COC(=O)NCCCN3CCCC3=O)O2)O1 (stereo not given in full) | 0.161 | 0.58 (inactive) | -0.0358 (inactive) | 0.184 (inactive) | 0.226 (inactive) | 1.04 (inactive) | 0.7 (inactive) | -0.028 (inactive) | 0.0805 | -0.245
18 | CCOC(=O)[C@H](Cc1ccccc1)NC(=O)CCC1CC(OC(=O)NCc2cccc3ccccc23)CC2(CCCC(COC(=O)NCCOc3ccccc3)O2)O1 (stereo not given in full) | -0.208 | -1.13 (inactive) | 1.41 (inactive) | -0.533 (inactive) | -0.0448 (inactive) | -1.17 (inactive) | 0.19 (inactive) | -1.67 (inactive) | 1.02 | -0.102
19 | CCN1C(=O)[C@H]2[C@H]3[C@H](O)[C@H](O)CC(=NOCC(C)C)[C@H]3CC[C@H]2C1=O | -0.259 | -0.36 (inactive) | -0.929 (inactive) | -0.649 (inactive) | -0.225 (inactive) | -0.117 (inactive) | 0.645 (inactive) | 0.568 (inactive) | -0.971 | -0.122
20 | CC(C)=NO[C@H](C)c1cn([C@@H]2COC[C@H]2O)nn1 | -1.51 | -0.0346 (inactive) | -0.508 (inactive) | 0.0741 (inactive) | 0.101 (inactive) | -0.683 (inactive) | 0.504 (inactive) | 0.82 (inactive) | -0.469 | -0.152
21 | COC(=O)[C@H](C)NC(=O)CCC1CC(OC(=O)NCc2cccc3ccccc23)CC2(CCCC(COC(=O)NCc3ccccc3)O2)O1 (stereo not given in full) | 2.27 | -0.79 (inactive) | 1.18 (inactive) | 0.0095 (inactive) | -0.376 (inactive) | 0.136 (inactive) | -0.221 (inactive) | 0.324 (inactive) | 1.42 | -0.123
